The whole screen tested about 65,000 compounds, of which about 2,100 (3.2%) showed an effect of 50% or more. The median lay at about -52%. The list comes from a sample in which strong results are over-represented; it also holds similar structures and randomly drawn compounds.

The subject of this test is Plasmodium falciparum. The experiment in a line: Screen against P. falciparum Asexual Blood Stage (ABS), at 5uM. The conditions noted are these: tested at 5 uM. The class given is functional, Dd2.
Take `CC(C)CC(=O)N1CC(=O)c2sc(Nc3ccc(F)cc3F)nc2C1`: the INHIBITION is -30.6%.

Regarding `CC(C)NCC1OCCc2cn(C)nc21` (centres undefined), the INHIBITION is on record as -22.9%.

In the case of `CNC(=O)CN1CCOCC12CCN(C(=O)c1ccc(C)cc1)CC2`, the INHIBITION is reported as -78%.

For `CNc1nc(C2CCCN2C(C)=O)nc2c1CN(C1CCCC1)CC2` (centres undefined), the INHIBITION is reported as -71.7%.

As to `CCN1CCCC(O)(CN(C)Cc2ccc(C)o2)C1` (centres undefined), the INHIBITION is given as 20.1%.

As for `CN(CC1CCN(CCO)CC1)CC(O)c1ccc(F)cc1` (centres undefined), the INHIBITION amounted to 69.1%.

With `CC(=O)N1CCC2(CCN(Cc3cccc(F)c3)CC2)CC1`, the INHIBITION is -58.8%.

`Cc1cc(C)n(C2CN(CC(O)COc3ccc(F)cc3)C2)n1` (centres undefined): the INHIBITION is recorded as -18.8%.

With `COc1ccc(C[C@H]2CN(C(=O)C3CC3)CC[C@H]2OC)cc1`, the INHIBITION is recorded as 35.6%.

Turning to `Cn1cc(CCNCc2cc(Cl)c3c(c2)OCCO3)cn1`, the INHIBITION is recorded as -26.6%.

For the molecule `Cc1noc(C(C)C)c1C(=O)NCC1CCCN1Cc1ccccc1` (centres undefined), the INHIBITION is listed as 65.7%.

In the case of `CC(=O)N1CCCC1c1nnn2cc(-c3ccncc3)ccc12` (centres undefined), the INHIBITION is listed as -69.2%.

Take `Cc1ccsc1-c1cccc(-c2ccn(CC3CCNC3)n2)c1` (centres undefined): the INHIBITION is 61.7%.

In the case of `Cn1cc(NC(=O)N2CCC(c3ccccc3)CC2)ccc1=O`, the INHIBITION is recorded as -187%.

For the molecule `Cc1cnn(CC2CCN(CC(O)Cn3cccn3)CC2)c1` (centres undefined), the INHIBITION was -78.8%.

Regarding `CC(C)c1cc(NC(=O)c2ccncc2)[nH]n1`, the INHIBITION is on record as -134%.

With `COCC1CN(S(=O)(=O)C2CC2)Cc2ncn(CC3CC3)c21` (centres undefined), the INHIBITION was found to be -17.1%.

Turning to `COc1ccc(CNc2cnn(C)c(=O)c2Cl)cc1`, the INHIBITION amounted to -21.1%.

Regarding `c1ccc(Oc2cc(CNCC3CNc4ccnn4C3)ccn2)cc1` (centres undefined), the INHIBITION is given as 53.3%.

As to `CC(C)c1cc(NC(=O)c2ccc([S+]([O-])C(C)C)cc2)[nH]n1` (centres undefined), the INHIBITION stood at -172%.

`Cc1ccc(CN(CCCn2ccnc2)Cc2c[nH]nc2C(C)(C)C)s1`: the INHIBITION is given as 33.5%.

Take `Cc1cc2n(n1)CC(CNC1CCN(c3ccccn3)CC1)CN2` (centres undefined): the INHIBITION was -45.8%.

With `COc1ccccc1NC(=O)CC(C)NCCc1sc(C)nc1C` (centres undefined), the INHIBITION is 22.2%.

In the case of `Cc1ccc(CN(Cc2ncc[nH]2)C2CC(C)(C)NC(C)(C)C2)o1`, the INHIBITION was -15.9%.

Turning to `CN(C)CC1(O)CCN(S(=O)(=O)c2cccc(F)c2)C1` (centres undefined), the INHIBITION is 66.7%.

With `Cc1cc(C2CCCN(CC(=O)N3CCCc4ccccc43)C2)n[nH]1` (centres undefined), the INHIBITION was -8.74%.

Regarding `CC(Cc1ccco1)NC(=O)Nc1ccc(N(C)C)nc1` (centres undefined), the INHIBITION is recorded as -297%.

As to `CCc1ccc(C2CC(=O)Nc3cc(OC)c(NS(C)(=O)=O)cc32)o1` (centres undefined), the INHIBITION is -121%.

For `COCc1ncn2c1CN(C(=O)c1cccc3cccnc13)CC2`, the INHIBITION is -90.6%.

Consider `O=C(CCNC(=O)c1cccc(OC(F)F)c1)Nc1cccnc1`, for which the INHIBITION worked out at -128%.

Consider `Cc1csc(N2CCCN(C3Cc4ccccc4C3)CC2)n1`, for which the INHIBITION was -1.32%.

As to `Cc1cccc2c(CCNC(=O)NCCC[S+](C)[O-])c[nH]c12` (centres undefined), the INHIBITION was -85.3%.

With `Cc1cnc(NC(=O)c2csc(NC3CCCC3)n2)s1`, the INHIBITION is given as -86.7%.

For the molecule `O=C1N(Cc2cccc(F)c2)CCC12CCCN(c1ncc(F)cn1)C2` (centres undefined), the INHIBITION came to -95.8%.

`Cc1cnn(CC2CCCN2Cc2nnc(C3CC3)n2C)c1` (centres undefined): the INHIBITION is -100%.

Regarding `CCN(Cc1nc(COC)no1)Cc1cc2ccc(F)cc2[nH]c1=O`, the INHIBITION amounted to 62.2%.

As for `O=C([C@H]1CCCO1)N1CCC2(CCCN(CCOc3ccccc3)C2)C1` (some centres undefined), the INHIBITION was -41%.

Consider `Cc1cc(C)nc(N(C)CCN(C)C2CCCC2)n1`, for which the INHIBITION is listed as 28%.

For the molecule `CNS(=O)(=O)c1cccc(C(C)NCc2cccc(O)c2)c1` (centres undefined), the INHIBITION is 3.69%.

`O=C(Cn1ccc2ccccc21)NC[C@@H]1CCCN2CCCC[C@H]12`: the INHIBITION is given as -14.5%.

For the molecule `N#Cc1ccc(CNCCc2cc(F)cc3c2OCOC3)cc1`, the INHIBITION is -105%.

For `CN1CCCN(c2ccc(F)cc2CNC(=O)c2ccsc2)CC1`, the INHIBITION was found to be 59.9%.

In the case of `Cc1cc(F)cc(S(=O)(=O)NCCCN2CCC(O)CC2)c1`, the INHIBITION amounted to -34.8%.

Consider `CC(C)(C)NS(=O)(=O)c1ccccc1CNCc1cccc(O)c1`, for which the INHIBITION was 56.9%.

For the molecule `O=C1Nc2ccccc2CN(CC2CC2)C12CCNC2` (centres undefined), the INHIBITION is listed as -2.03%.

Take `CCC1=N[C@@]2(CC[C@@H]3CN(Cc4ccccc4F)C[C@@H]32)C(=O)N1CC`: the INHIBITION was 39.8%.

Consider `CCN1CCn2c(C)cnc2C12CCN(C(=O)CC(C)C)CC2`, for which the INHIBITION was -55.6%.

For `O=C(c1c[nH]c(=O)[nH]c1=O)N1CCCC(c2cnccn2)C1` (centres undefined), the INHIBITION is listed as -173%.

In the case of `Cc1ccc(C(C)C(=O)N2CCCN(Cc3cscn3)CC2)cc1` (centres undefined), the INHIBITION is given as 57%.

Consider `C[C@@H]1CN(c2nc(N)nc3c2CCC3)CC[C@@]1(O)C1CCC1`, for which the INHIBITION turned out to be 68.5%.

For the molecule `Cc1nc(CN2CCCC(N(C)CC3CCCC3)C2)no1` (centres undefined), the INHIBITION was -42.4%.

Consider `CCC1c2ccsc2CCN1C(=O)NCc1cccnc1OC` (centres undefined), for which the INHIBITION was 46.8%.

Regarding `c1cnc(N2CCC3(CCN(CC4CCOCC4)CC3)C2)nc1`, the INHIBITION is -30.1%.

Consider `Cc1ccc(NC2CCN(C(=O)Cn3nc(C)cc3C)CC2)nn1`, for which the INHIBITION is -1.51%.

These data come from ChEMBL document CHEMBL4513216, “Probing the Open Global Health Chemical Diversity Library for Multistage-Active Starting Points for Next-Generation Antimalarials” (ACS Infect Dis, 2020).
